Whole data set: some 33,000 sequences, median “E-score (-0.5 to 0.5)” near -0.036, cut for the highest 2% near 0.37. What follows is part of a selection rich in the highest values, with near analogues and random picks from the rest.
Each sequence was assayed against T1, Yer064c (UniProt P40041) (assay: PBM E-score (8-mer binding enrichment) (E-score (-0.5 to 0.5)); higher = stronger / more preferred TF binding). Details: protein concentration: 200 nM; construct: GST-full length.
T1 sequence: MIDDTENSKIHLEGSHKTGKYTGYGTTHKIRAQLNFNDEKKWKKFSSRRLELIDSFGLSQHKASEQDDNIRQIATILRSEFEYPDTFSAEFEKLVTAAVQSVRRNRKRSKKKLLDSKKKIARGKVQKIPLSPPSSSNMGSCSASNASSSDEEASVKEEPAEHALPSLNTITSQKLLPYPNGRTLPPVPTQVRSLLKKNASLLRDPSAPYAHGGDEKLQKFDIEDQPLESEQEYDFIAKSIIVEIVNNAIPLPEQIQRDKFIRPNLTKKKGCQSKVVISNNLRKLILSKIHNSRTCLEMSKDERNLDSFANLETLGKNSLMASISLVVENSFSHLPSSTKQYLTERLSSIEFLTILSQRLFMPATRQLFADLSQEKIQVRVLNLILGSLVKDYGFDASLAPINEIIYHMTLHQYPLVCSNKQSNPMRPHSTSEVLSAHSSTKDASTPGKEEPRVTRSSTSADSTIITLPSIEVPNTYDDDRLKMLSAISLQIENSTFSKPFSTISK
Protocol: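 Universal 'all 10-mer' protein binding microarrays (Agilent AMADID 015681) probed with GST-tagged S. cerevisiae TFs (full-length or DBD) made by in vitro transcription/translation (PURExpress), about 100-200 nM. Bound TF was detected with fluorescent anti-GST. Each ungapped 8-mer (which stands for itself and its reverse complement) is scored by the PBM enrichment score (E-score), a modified Wilcoxon-Mann-Whitney statistic from -0.5 to +0.5, computed with the Universal PBM Analysis Suite. Scale: above 0.35 generally sequence-specific binding.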

Sequence	PBM E-score
ACAGAGTA	0.0495
CAGTCTCC	0.211
ACCACTCT	-0.0617
CTGATTGC	0.274
CCTGAGTA	0.234
AGAGCTGA	0.0408
TACTTATA	0.116
AAGGAACG	-0.167
GTACTAAC	0.128
ATTCAGCG	-0.0722
ACCATACT	0.0817
CAGACGAC	0.137
CGCGGACC	-0.262
AGTGATTG	0.362
CCTGACGA	0.115
GCGAAAAC	-0.131
ATCGAGCA	-0.149
CTGAGTTC	0.104
TCATATGA	0.393
AAGTCTTA	0.213
AATGAATC	0.39
CATAATCC	-0.0164

Sequence	PBM E-score
AACTCATC	0.33
ACTGATTA	0.343
ACAAGGGA	-0.248
CAGGACCC	-0.208
ACAGCCTC	-0.308
ATGTTATA	-0.0918
GGTAATGA	0.189
ATAATCCC	-0.227
ATTCAGTC	0.341
CTGACTCC	0.46
TCGAGTAA	0.11
AGAGTCGC	0.396
GTACCGCA	-0.0756
CGGATTAC	0.0966
GACTACCC	0.42
AAGCGACA	-0.208
ATGAAAGG	-0.0528
GACTATAA	0.389
AGGCGACT	0.387
GCTTGCCC	-0.427
CCGACTAC	0.325
AAAGTGAG	0.188

Sequence	PBM E-score
ATATCTAA	0.128
ATCCGGAC	-0.228
GATCACGA	0.0675
ACGTTATA	0.0989
GACTCTAC	0.38
CGATAGAC	0.00233
CAGTCGGC	0.122
CTTAGTCC	0.37
GGTTTCTA	-0.133
GGAATCAC	0.418
CTTCAGGA	0.00919
AACGTAAT	0.023
TGAAGTCA	0.445
TATCACCA	-0.0277
ATCGCAGA	0.0583
GGGAGCTA	-0.13
CCGAGGAC	-0.0294
CTACTCAA	0.162
CCAGAGTC	0.38
AATCAGCT	0.389
CGGAATCA	0.392
GGCCTGTA	-0.386

Sequence	PBM E-score
AGATTGAT	0.0609
CGTCAGGC	-0.19
CGAATCAA	0.272
GATGCTCC	-0.345
CCGGAGGC	-0.154
CTTAGTCA	0.483
GCATTTCC	-0.0262
CCGCTTAC	0.026
CCCGCATA	-0.019
GTCATGAA	0.308
ACTCAAAT	0.294
ATTTAATA	0.117
ACCGCCCA	-0.117
ACGAGTTG	-0.0661
GCTACGAA	-0.0422
GTTGATTA	0.381
ATCCGGGA	-0.104
CATTCAAC	0.0337
CCCGGACC	-0.189
TACTACCA	0.00773

— the supplement of paper PMC3334620
